Reference: PubChem BioAssay (Tox21)
Inconclusive results are not listed. A call without a number means that no potency is given here. More than one record can exist for a structure, and the calls need not agree. Activity calls are given as the source filed them. The call rests on the fitted dose curve.

Assay: qHTS assay to identify small molecule agonists of the AP-1 signaling pathway - cell viability counter screen (AID 1159525); further: nearly all actives have a fitted effect of over 55% in size
Details: ME-180 (cervical carcinoma) AP-1-bla cells viability, ATP luminescence, 5 h; series mostly up to 76.8 µM
Procedure, shortened: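 AP-1-bla ME-180 cells in Opti-MEM with 0.5% dialyzed FBS, compound exposure 5 h at 37 C in 15-point titration. Viability read in the same wells as ATP content by CellTiter-Glo luminescence, normalised to tetra-n-octylammonium bromide and DMSO controls.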
Potency means the concentration at half of the fitted maximal effect.

SMILES | Potency
C#C[C@]1(O)CC[C@H]2[C@@H]3CCC4=Cc5oncc5C[C@]4(C)[C@H]3CC[C@@]21C | 54.9 µM (active) and inactive
c1ccc2sc(SSN3CCOCC3)nc2c1 | inactive
Nc1ncn([C@@H]2O[C@H](CO)[C@@H](O)[C@H]2O)c(=O)n1 | inactive
CN(C)c1nc(N(C)C)nc(N(C)C)n1 | inactive
CN(C)CCN(Cc1cccs1)c1ccccn1 | inactive
CC(C)(C)NC(=O)[C@H]1CC[C@H]2[C@@H]3CC[C@H]4NC(=O)C=C[C@]4(C)[C@H]3CC[C@]12C | inactive
CCCCC(CC)COCC1CO1 (centres undefined) | inactive
COC(=O)Nc1nc2ccc(S(=O)c3ccccc3)cc2[nH]1 (centres undefined) | inactive
CC(=O)Oc1ccccc1C(=O)Nc1ncc([N+](=O)[O-])s1 | inactive
c1cc(-c2ccncc2)ccn1 | inactive
OC[C@H]1O[C@@H]2O[C@H]3[C@H](O)[C@@H](O)[C@@H](O[C@H]4[C@H](O)[C@@H](O)[C@@H](O[C@H]5[C@H](O)[C@@H](O)[C@@H](O[C@H]6[C@H](O)[C@@H](O)[C@@H](O[C@H]7[C@H](O)[C@@H](O)[C@@H](O[C@H]8[C@H](O)[C@@H](O)[C@@H](O[C@H]1[C@H](O)[C@H]2O)O[C@@H]8CO)O[C@@H]7CO)O[C@@H]6CO)O[C@@H]5CO)O[C@@H]4CO)O[C@@H]3CO | inactive
NC=O | inactive
COC(=O)C1=C(C)NC(C)=C(C(=O)OCCN(C)Cc2ccccc2)C1c1cccc([N+](=O)[O-])c1 (centres undefined) | inactive
c1ccc2cc(Nc3ccc(Nc4ccc5ccccc5c4)cc3)ccc2c1 | inactive
